Measured values reported in PubChem BioAssay (NCATS).
Results filed as inconclusive are left out. The source made the active and inactive calls. Unless noted, calls come from the whole dose curve; as a rule, active = well fitted curve in the direction sought with a large enough effect; inconclusive = small, poorly fitted or top-dose-only effect, or another doubt; inactive = no such curve, though single readings can be large; an effect the other way counts as inactive or inconclusive.

Assays:
[1] = target: Cytochrome P450 1A2 (Homo sapiens) (UniProt P05177); assay: p450-cyp1a2 (AID 410; calls by dose curve; note: potency is the fitted concentration of half-maximal effect)
In short: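 Luminescent demethylation readout: Luciferin-ME (100uM, equal to Km) turned over by 20nM CYP1A2 for 60 min at room temperature after NADPH regeneration addition, following 10 min compound preincubation. Normalization used 57 uM furafylline as full inhibition.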

[2] = target: Glucocorticoid receptor (Homo sapiens) (UniProt P04150); assay: GR-GFP Redistribution (AID 450;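 active = compounds whose dose series gives a full or clear partial fitted curve of increased nuclear translocation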; note: potency is the fitted concentration of half-maximal effect); conditions: U2OS GR-GFP nuclear translocation, laser cytometry, 2 h
[3] = target: Glucocorticoid receptor (Homo sapiens) (UniProt P04150); assay: GR-EFC Redistribution (AID 451; calls by dose curve; note: potency is the fitted concentration of half-maximal effect); conditions: CHO-K1 GR-EFC translocation, beta-gal luminescence, 2 h
In short: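 Translocation of GR-ED fusion to nuclear EA restores b-gal, read by luminescence after 1 h room-temperature detection. Engineered CHO-K1 biosensor cells, 1,000/well, exposed 2 h at 37 C to titrations up to 46 uM final.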

[4] = target: Mitogen-activated protein kinase 10 (Mus musculus) (UniProt Q61831); assay: JNK3 AlphaScreen Assay (AID 530; active = well fitted curve in either direction with a large enough effect, not every such curve was filed as active;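 note: kinase came from lysate of stimulated human HepG2 cells; signal reports phosphorylation of biotinylated GST-cJun 1-79 at Ser73 with 10 µM ATP; series mostly up to about 57 µM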)
In short: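 qHTS titrations with 15 min compound pre-incubation before adding ATP (10 uM final). Read-out: AlphaScreen of Ser73-phosphorylated biotin-GST-cJun using HepG2 lysate JNK3 activated by IL-1β and TNFα.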

[5] = target: Cytochrome P450 2D6 (Homo sapiens) (UniProt P10635); assay: qHTS Assay for Inhibitors and Substrates of Cytochrome P450 2D6 (AID 891); note: potency is the fitted concentration of half-maximal effect; nearly all actives have a fitted effect of over 60% in size
In short: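 Luminescent read-out of luciferin formed by 5 nM human CYP2D6 demethylating 30 uM Luciferin-ME EGE (Km level) over 60 min at room temperature after NADPH regeneration addition. Data normalized to full inhibition by 1.43 uM quinidine.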

[6] = target: Ubiquitin carboxyl-terminal hydrolase 1 (Homo sapiens) (UniProt O94782); assay: Inhibitors of USP1/UAF1: Pilot qHTS (AID 504865); note: nearly all actives have a fitted effect of over 35% in size; note: potency is the fitted concentration of half-maximal effect
In short: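 Kinetic fluorescence assay: 1nM USP1/UAF1, 15 min compound preincubation, then 150nM Ub-Rho; 480/540 nm.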

[7] = target: DNA dC->dU-editing enzyme APOBEC-3G (Homo sapiens) (UniProt Q9HC16); assay: qHTS for inhibitors of Vif-A3G interactions: Validation (AID 588379); note: potency is the fitted concentration of half-maximal effect
In short: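 Yellow fluorescence (Ex 488, Em 500-530) of Vif-coexpressing HeLa A3G-eYFP cells, scanned by Acumen cytometer, reports blocked A3G degradation. Cells plated at 700/well overnight at 37 deg C before compound addition, then a further overnight compound incubation at 37 deg C.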

[8] = test system: Zika virus NS2B-NS3 protease; assay: Primary screen GU AMC qHTS for Zika virus inhibitors (AID 1347154); note: nearly all actives have a fitted effect of over 70% in size
In short: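 Fluorogenic AMC-substrate cleavage by noncovalent NS2B-NS3 protease complex (25 nM, pH 8.0 Tris buffer with Tween 20) followed for 15 minutes at room temperature (~20% conversion). Percent inhibition from ex340/em450 signal change, fitted by 4-parameter Hill equation.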

[9] = Primary qHTS for small molecule stabilizers of the endoplasmic reticulum resident proteome: Secreted ER Calcium Modulated Protein (SERCaMP) assay (AID 1508630)
In short: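 The SH-SY5Y reporter protocol was run at 3 concentrations up to 38.3 uM (primary) or 11 concentrations (follow-up): 16 h compound, 100 nM thapsigargin for 4 h, then extracellular luciferase luminescence.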

[10] = target: 3',5'-cyclic-AMP phosphodiesterase 4B (Homo sapiens) (UniProt Q07343); assay: qHTS Assay for Inhibitors of PDE-IV (AID 607; active = well fitted activation curve with a large enough effect in the main read-out, with a control signal flat, not every such curve was filed as active)
In short: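 ACTOne HEK293 cells carry a modified cAMP-gated CNG channel and express endogenous PDE4; plated 1000 cells/well, compounds up to 22.9 uM final. Membrane-potential dye fluorescence (ex 535/em 590) was read; parental cells received 10 uM forskolin + 100 uM RO 20-1724.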

[11] = target: Cytochrome P450 3A4 (Homo sapiens) (UniProt P08684); assay: qHTS Assay for Activators of Cytochrome P450 3A4 (AID 885); note: nearly all actives have a fitted effect of over 65% in size
In short: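 CYP3A4 activity: Luciferin-PPXE O-dealkylation, 25uM substrate, 200mM KPO4, RT throughout. Read-out is luciferase luminescence; higher values reflect activation.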

[12] = target: Cytochrome P450 2C9 (Homo sapiens) (UniProt P11712); assay: qHTS Assay for Inhibitors and Substrates of Cytochrome P450 2C9 (AID 883); note: potency is the fitted concentration of half-maximal effect; nearly all actives have a fitted effect of over 60% in size
In short: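 Turnover of Luciferin-H (100uM, KM) by 10nM human CYP2C9 was measured over 60 min at 37C with NADPH regeneration; inhibitors and some substrates reduce luminescence. Data normalized to sulphaphenazole 57uM.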

[13] = target: Cytochrome P450 2C19 (Homo sapiens) (UniProt P33261); assay: qHTS Assay for Inhibitors and Substrates of Cytochrome P450 2C19 (AID 899); note: potency is the fitted concentration of half-maximal effect; nearly all actives have a fitted effect of over 60% in size
In short: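 Reactions contain 5nM enzyme, 10uM Luciferin-H EGE (KM) and 50mM KPO4; compound preincubates 10 min at 37C, NADPH regeneration starts turnover for 60 min. Luminescence after detection reagent gives activity.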

[14] = target: Cytochrome P450 3A4 (Homo sapiens) (UniProt P08684); assay: qHTS Assay for Inhibitors and Substrates of Cytochrome P450 3A4 (AID 884); note: potency is the fitted concentration of half-maximal effect; nearly all actives have a fitted effect of over 50% in size
In short: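 Luminescent readout of luciferin produced by CYP3A4 (20 nM) dealkylation of Luciferin-PPXE, 25 uM (its KM). NADPH-driven reaction ran 60 min at RT after 10 min compound preincubation; data scaled to 57 uM ketoconazole as 100% inhibition.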

Measured: Potency

Ubiquitin carboxyl-terminal hydrolase 1 (Homo sapiens), sequence (O94782 whole entry, looked up): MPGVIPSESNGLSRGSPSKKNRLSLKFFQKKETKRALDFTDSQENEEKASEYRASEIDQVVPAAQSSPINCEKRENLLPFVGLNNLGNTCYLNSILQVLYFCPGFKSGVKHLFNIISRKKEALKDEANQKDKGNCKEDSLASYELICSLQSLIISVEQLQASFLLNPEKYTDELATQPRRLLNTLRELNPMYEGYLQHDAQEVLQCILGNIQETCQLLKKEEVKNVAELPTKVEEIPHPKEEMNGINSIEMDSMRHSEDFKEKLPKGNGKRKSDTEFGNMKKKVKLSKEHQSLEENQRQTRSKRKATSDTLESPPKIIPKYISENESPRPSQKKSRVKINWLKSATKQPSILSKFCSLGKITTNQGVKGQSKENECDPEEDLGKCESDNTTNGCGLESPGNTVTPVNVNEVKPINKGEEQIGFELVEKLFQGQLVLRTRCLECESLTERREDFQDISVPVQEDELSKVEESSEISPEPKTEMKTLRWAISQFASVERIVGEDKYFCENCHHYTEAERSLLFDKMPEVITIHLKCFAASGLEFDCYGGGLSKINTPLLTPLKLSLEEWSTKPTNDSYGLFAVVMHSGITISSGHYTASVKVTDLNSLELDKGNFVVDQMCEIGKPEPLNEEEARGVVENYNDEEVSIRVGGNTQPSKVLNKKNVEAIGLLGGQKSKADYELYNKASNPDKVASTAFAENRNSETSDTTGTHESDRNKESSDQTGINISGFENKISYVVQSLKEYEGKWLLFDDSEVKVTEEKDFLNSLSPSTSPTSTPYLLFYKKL
Cytochrome P450 2D6 (Homo sapiens), sequence (P10635 whole entry, looked up): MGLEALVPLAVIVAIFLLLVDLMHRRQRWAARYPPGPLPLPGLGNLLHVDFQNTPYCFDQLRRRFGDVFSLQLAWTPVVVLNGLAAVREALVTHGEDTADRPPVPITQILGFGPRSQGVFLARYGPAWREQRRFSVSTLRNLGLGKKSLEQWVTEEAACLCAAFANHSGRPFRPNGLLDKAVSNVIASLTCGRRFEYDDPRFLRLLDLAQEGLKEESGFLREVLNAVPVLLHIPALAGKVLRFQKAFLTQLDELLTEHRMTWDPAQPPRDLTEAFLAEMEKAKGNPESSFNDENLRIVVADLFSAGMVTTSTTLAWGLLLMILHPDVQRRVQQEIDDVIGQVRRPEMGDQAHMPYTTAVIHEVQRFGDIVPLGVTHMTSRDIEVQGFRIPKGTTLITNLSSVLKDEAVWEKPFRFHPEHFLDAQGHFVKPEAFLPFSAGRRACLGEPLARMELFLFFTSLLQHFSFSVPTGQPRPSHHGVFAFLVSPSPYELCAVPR
Cytochrome P450 3A4 (Homo sapiens), sequence (P08684 whole entry, looked up): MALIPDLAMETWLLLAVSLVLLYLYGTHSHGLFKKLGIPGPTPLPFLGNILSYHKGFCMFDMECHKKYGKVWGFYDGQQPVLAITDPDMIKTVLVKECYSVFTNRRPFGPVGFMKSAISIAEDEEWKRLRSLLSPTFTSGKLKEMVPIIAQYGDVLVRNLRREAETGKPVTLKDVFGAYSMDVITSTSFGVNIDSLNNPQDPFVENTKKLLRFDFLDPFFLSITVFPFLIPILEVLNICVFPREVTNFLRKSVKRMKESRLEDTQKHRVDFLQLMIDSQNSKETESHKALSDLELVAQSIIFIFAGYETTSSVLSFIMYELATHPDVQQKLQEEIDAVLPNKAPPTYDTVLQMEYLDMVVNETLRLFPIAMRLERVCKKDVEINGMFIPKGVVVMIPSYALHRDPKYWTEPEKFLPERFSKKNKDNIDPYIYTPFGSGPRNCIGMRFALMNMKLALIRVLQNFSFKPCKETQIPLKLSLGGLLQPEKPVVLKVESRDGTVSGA
Glucocorticoid receptor (Homo sapiens), sequence (P04150 whole entry, looked up, the tested form may be a part): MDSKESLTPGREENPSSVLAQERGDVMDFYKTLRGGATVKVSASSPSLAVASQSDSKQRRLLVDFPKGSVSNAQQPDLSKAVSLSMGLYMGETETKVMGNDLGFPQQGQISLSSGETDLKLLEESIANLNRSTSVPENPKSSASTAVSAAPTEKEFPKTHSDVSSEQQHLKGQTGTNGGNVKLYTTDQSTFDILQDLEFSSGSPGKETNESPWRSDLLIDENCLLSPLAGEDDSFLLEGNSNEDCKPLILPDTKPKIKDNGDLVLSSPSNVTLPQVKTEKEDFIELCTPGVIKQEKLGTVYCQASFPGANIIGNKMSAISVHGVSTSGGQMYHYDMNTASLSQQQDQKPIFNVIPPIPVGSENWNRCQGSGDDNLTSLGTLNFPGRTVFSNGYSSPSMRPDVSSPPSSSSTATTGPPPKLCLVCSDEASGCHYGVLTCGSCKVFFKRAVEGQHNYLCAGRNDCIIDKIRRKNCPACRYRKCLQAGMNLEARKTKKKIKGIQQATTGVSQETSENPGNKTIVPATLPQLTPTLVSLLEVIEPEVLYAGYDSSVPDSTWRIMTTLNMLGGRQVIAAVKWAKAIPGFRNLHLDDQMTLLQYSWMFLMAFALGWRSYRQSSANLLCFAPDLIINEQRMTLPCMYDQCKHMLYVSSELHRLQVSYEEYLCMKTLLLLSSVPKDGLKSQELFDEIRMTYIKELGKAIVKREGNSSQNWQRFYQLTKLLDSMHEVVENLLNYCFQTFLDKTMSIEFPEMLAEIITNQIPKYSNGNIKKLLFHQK
Cytochrome P450 2C19 (Homo sapiens), sequence (P33261 whole entry, looked up): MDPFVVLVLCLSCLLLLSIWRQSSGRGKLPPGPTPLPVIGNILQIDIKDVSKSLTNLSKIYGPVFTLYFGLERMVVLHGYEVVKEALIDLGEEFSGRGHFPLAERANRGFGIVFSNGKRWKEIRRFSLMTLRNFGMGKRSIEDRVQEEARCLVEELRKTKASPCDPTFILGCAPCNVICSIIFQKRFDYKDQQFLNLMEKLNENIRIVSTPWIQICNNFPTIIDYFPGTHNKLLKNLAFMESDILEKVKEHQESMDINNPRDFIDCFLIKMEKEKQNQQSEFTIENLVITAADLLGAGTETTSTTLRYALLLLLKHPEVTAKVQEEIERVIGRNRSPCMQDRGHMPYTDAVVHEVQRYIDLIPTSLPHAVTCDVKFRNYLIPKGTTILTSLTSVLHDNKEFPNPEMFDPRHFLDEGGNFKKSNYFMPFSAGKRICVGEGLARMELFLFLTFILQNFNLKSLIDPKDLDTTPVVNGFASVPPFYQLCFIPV
Cytochrome P450 2C9 (Homo sapiens), sequence (P11712 whole entry, looked up): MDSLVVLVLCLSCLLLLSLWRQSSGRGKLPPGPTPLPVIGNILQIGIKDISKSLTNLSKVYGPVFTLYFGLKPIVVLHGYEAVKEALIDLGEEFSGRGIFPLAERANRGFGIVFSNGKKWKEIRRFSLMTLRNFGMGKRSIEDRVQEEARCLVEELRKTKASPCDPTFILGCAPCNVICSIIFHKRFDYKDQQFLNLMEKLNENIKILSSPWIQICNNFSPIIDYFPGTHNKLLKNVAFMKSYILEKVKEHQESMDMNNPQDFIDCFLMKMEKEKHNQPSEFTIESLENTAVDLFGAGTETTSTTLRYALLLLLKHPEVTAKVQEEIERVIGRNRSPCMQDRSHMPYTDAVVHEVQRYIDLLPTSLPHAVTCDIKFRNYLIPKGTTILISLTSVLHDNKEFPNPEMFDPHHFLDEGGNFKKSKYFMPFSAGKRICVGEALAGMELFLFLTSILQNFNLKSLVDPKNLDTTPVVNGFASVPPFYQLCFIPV
3',5'-cyclic-AMP phosphodiesterase 4B (Homo sapiens), sequence (Q07343 whole entry, looked up): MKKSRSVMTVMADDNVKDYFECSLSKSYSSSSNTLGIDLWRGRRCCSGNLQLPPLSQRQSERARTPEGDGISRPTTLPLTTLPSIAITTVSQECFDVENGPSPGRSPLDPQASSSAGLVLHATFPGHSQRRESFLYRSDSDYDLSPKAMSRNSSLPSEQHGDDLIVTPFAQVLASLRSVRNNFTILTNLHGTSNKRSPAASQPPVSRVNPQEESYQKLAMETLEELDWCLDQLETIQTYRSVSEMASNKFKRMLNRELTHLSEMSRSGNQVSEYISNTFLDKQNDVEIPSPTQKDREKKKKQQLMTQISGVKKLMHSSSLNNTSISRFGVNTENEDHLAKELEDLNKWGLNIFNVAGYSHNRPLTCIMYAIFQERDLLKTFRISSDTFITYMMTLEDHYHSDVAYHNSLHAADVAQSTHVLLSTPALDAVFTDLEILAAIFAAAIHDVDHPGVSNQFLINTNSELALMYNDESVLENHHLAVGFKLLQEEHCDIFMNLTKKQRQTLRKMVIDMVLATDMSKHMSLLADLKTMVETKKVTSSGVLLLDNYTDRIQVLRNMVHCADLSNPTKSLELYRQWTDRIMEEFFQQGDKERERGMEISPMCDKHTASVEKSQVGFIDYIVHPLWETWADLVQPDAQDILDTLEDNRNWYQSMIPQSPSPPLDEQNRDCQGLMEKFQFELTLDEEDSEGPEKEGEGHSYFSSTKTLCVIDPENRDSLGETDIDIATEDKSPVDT
Cytochrome P450 1A2 (Homo sapiens), sequence (P05177 whole entry, looked up): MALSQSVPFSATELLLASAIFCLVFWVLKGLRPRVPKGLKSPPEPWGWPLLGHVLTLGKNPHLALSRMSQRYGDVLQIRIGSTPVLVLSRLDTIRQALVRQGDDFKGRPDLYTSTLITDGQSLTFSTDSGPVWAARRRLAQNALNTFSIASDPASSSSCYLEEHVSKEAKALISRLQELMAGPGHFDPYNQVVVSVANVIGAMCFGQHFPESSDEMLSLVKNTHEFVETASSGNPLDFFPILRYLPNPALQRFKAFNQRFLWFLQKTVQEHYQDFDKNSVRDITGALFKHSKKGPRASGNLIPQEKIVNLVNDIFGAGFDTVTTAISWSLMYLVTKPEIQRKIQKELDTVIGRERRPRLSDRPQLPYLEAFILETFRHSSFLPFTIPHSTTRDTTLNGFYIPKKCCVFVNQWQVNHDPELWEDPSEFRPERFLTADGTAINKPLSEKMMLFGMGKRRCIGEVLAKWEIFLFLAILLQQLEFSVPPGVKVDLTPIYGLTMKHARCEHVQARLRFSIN

O=c1[nH]c2cc(Cl)ccc2c(O)c1-c1cccc(Oc2ccccc2)c1
active: [1] 2.51 µM | [5] 6.31 µM
inactive: [2] > 46 µM | [3] > 46 µM | [4] | [6] | [7] | [8] | [9]

N[C@@H](C(=O)O)c1cc(O)ccc1Cl
active: [1] 15.8 µM
inactive: [2] > 46 µM | [3] > 46 µM | [4] | [10] | [11] | [7] | [8] | [9]

COc1ccccc1N1CCN(CCN2C(=O)c3ccccc3C(C)(C)C2=O)CC1
inactive: [2] > 46 µM | [3] > 46 µM | [4] | [10] | [11] | [6] | [7] | [8] | [9]
active: [1] 39.8 µM

CSc1cc2c(cc1C(F)(F)F)N(C(=O)Nc1cccnc1)CC2
inactive: [2] > 46 µM | [3] > 46 µM | [4] | [11] | [7] | [8] | [9]
active: [1] 0.000794 µM | [12] 0.0063 µM

CCCCCCN(CCCCCC)C(=O)Cc1c(-c2ccc(Cl)cc2)[nH]c2ccc(Cl)cc12
active: [1] 31.6 µM
inactive: [2] > 46 µM | [3] > 46 µM | [4] | [10] | [11] | [6] | [7] | [8] | [9]

CSc1nc(NC2CCCC2)c([N+](=O)[O-])c(NC2CCCC2)n1
inactive: [2] > 46 µM | [3] > 46 µM | [4] | [10] | [7] | [8] | [9]
active: [1] 3.98 µM | [12] 2 µM | [13] 5.01 µM

CCc1cc2c(c(CC)n1)CCC(=O)N2Cc1ccc(-c2ccccc2-c2nn[nH]n2)cc1
active: [13] 5.01 µM
inactive: [1] | [2] > 46 µM | [3] > 46 µM | [4] | [11] | [7] | [8] | [9]

CC1(C)C(=O)NC2=C1C(=O)C(=O)c1ccccc12
active: [1] 3.16 µM | [6] 0.891 µM
inactive: [2] > 46 µM | [3] > 46 µM | [10] | [11] | [7] | [8] | [9]

O=C(Cc1ccccc1)Nc1nc2ccc(Cl)cc2c2nc(-c3ccco3)nn12
inactive: [2] > 46 µM | [3] > 46 µM | [4] | [10] | [11] | [6] | [8] | [9]
active: [1] 0.2 µM | [12] 3.16 µM | [13] 1.58 µM | [7] 21.1 µM

c1ccc(N2CCN(CCCOc3ccc4c(c3)OCO4)CC2)cc1
active: [1] 12.6 µM | [14] 3.16 µM | [5] 0.126 µM | [13] 5.01 µM
inactive: [2] > 46 µM | [3] > 46 µM | [4] | [11] | [6] | [7] | [8] | [9]

Clc1cccc(Nc2nnc(-c3ccccc3)c3ccccc23)c1
inactive: [2] > 46 µM | [3] > 46 µM | [4] | [11] | [7] | [8] | [9]
active: [1] 1.26 µM | [12] 3.98 µM | [13] 0.794 µM

COc1cc(COc2cc(N)c(Cl)cc2C(=O)CCC2CCN(CCNS(C)(=O)=O)CC2)cc(OC)c1
active: [14] 2 µM | [5] 0.794 µM
inactive: [1] | [2] > 46 µM | [3] > 46 µM | [4] | [11] | [7] | [8] | [9]

Fc1ccc([C@H]2CCNC[C@H]2COc2ccc3c(c2)OCO3)cc1
inactive: [2] > 46 µM | [3] > 46 µM | [4] | [11] | [6] | [7] | [8] | [9]
active: [1] 3.16 µM

Cc1noc(NS(=O)(=O)c2cccc3c(N(C)C)cccc23)c1C
inactive: [1] | [2] > 46 µM | [3] > 46 µM | [4] | [10] | [11] | [7] | [8] | [9]
active: [12] 0.631 µM

c1cc2c(cc1C1CCCCC1)c1c3n2CCN[C@H]3CCC1
inactive: [2] > 46 µM | [3] > 46 µM | [4] | [11] | [7] | [8] | [9]
active: [1] 15.8 µM

O=C(c1ccccc1)[C@@H]1O[C@H]1c1ccc(-c2ccccc2)cc1
active: [1] 6.31 µM
inactive: [2] > 46 µM | [3] > 46 µM | [4] | [7] | [8] | [9]

C[C@H](NC[C@H](O)CP(=O)(O)CC1CCCCC1)c1ccc(Cl)c(Cl)c1
active: [1] 39.8 µM
inactive: [2] > 46 µM | [3] > 46 µM | [4] | [10] | [11] | [6] | [7] | [8] | [9]
